Reference: PubChem BioAssay
For some assays here: Potency and affinity values are given separately. Calls of active or inactive are those of the source. Unless noted, how the calls were made is not given here.

Tests used:
[1] = antimalarial activity against Dd2 strain (AID 2302;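 active means growth inhibition above 50% at the single 2 µM test dose, taken to imply half-maximal potency below 2 µM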;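 further: 0% = DMSO untreated growth and 100% = chloroquine plus artemisinin killed control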); conditions: P. falciparum Dd2 in RBCs, LDH growth readout, 72 h; at 2 µM; hits give high values
[2] = human hepatoma cell viability loss – ATP luminescence, cytotoxicity control for P. falciparum antimalarial project, primary screen (AID 2303;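 active means inhibition above 50%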;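 further: 0% = DMSO wells and 100% = digitonin-killed cells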); conditions: HepG2 viability, 24-48 h, at 10 µM, hits give high values
[3] = target: L-lactate dehydrogenase (Plasmodium falciparum (isolate CDC / Honduras)) (UniProt Q27743); assay: PfLDH activity inhibition – cell lysate, 3D7 strain, counter-screen for P. falciparum growth inhibition project (AID 2304);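 further: 0% = vehicle and 100% = reference inhibitor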; conditions: P. falciparum 3D7 crude extract, LDH APAD/NBT absorbance; at 2 µM; hits give high values
[4] = inhibition of 3D7 malaria parasite growth – strain 3D7 (AID 2306);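 further: 0% = DMSO wells and 100% = chloroquine plus artemisinin control wells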; conditions: P. falciparum 3D7 erythrocytic growth, LDH absorbance, 72 h; at 2 µM; hits give high values
[5] = target: Calcium-dependent protein kinase 1 (Plasmodium falciparum (isolate 3D7)) (UniProt P62344); assay: PfCDPK1 kinase inhibitors, biochemical, TCAMS library (AID 1159585; cut-off not given, nearly all actives have IC50 up to about 0.98 µM;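 further: inhibitors leave more ATP so luminescence rises with inhibition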); conditions: recombinant PfCDPK1, Kinase-Glo ATP depletion luminescence
[6] = target: Plasmodium falciparum protein kinase 6 (PK6, PF3D7_1337100) (UniProt Q8IDW1); assay: PfPK6 kinase inhibitors, biochemical, TCAMS library (AID 1159586); conditions: recombinant PfPK6, Kinase-Glo ATP depletion luminescence
[7] = target: Protein kinase 7 (PK7), Plasmodium falciparum 3D7 (PF3D7_0213400) (UniProt Q7YTF7); assay: inhibition of Plasmodium PK7 catalytic activity – biochemical, TCAMS antimalarial set, Kinase-Glo luminescence (AID 1159587); conditions: recombinant PfPK7, Kinase-Glo ATP depletion luminescence
[8] = target: Calcium-dependent protein kinase 4 (Plasmodium falciparum (isolate 3D7)) (UniProt Q8IBS5); assay: PfCDPK4 kinase inhibitors, biochemical, TCAMS library (AID 1159588; cut-off not given, nearly all actives have IC50 up to about 0.91 µM); conditions: recombinant PfCDPK4, Kinase-Glo ATP depletion luminescence
Chain of Calcium-dependent protein kinase 4 (Plasmodium falciparum (isolate 3D7)) (Q8IBS5 whole entry, looked up): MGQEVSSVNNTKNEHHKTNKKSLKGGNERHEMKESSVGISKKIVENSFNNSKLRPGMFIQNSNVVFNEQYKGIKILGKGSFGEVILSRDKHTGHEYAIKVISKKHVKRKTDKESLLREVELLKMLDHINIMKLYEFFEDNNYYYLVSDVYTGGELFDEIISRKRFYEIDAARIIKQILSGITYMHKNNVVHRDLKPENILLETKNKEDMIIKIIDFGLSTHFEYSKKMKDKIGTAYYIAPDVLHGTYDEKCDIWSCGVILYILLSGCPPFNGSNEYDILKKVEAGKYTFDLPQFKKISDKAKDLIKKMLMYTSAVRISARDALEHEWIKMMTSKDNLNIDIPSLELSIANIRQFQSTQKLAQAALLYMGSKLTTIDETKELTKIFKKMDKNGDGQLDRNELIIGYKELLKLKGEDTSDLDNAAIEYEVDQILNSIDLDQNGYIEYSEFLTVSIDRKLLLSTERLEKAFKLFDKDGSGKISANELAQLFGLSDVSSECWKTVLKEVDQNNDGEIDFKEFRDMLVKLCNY

Chain of Plasmodium falciparum protein kinase 6 (PK6, PF3D7_1337100) (Q8IDW1 1-305): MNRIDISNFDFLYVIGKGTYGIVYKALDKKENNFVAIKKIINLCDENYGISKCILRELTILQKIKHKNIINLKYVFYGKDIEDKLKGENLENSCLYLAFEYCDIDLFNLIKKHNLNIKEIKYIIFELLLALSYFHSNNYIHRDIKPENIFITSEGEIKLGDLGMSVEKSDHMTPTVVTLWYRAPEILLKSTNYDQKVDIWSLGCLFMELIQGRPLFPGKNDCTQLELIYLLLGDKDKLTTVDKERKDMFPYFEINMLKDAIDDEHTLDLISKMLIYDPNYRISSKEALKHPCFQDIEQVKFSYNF
Chain of Calcium-dependent protein kinase 1 (Plasmodium falciparum (isolate 3D7)) (P62344 whole entry, looked up): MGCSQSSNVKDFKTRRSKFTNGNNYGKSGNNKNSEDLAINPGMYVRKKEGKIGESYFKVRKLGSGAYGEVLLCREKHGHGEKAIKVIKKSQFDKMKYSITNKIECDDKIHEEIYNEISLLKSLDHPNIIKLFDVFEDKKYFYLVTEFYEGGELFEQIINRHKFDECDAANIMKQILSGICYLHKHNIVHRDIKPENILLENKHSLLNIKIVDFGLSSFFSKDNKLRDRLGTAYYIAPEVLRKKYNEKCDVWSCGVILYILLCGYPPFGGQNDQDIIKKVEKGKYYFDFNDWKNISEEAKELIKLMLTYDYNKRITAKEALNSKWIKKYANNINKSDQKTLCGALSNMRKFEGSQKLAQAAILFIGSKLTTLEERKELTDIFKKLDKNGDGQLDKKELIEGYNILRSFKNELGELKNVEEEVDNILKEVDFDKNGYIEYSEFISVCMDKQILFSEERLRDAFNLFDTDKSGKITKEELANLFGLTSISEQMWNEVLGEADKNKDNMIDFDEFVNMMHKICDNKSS
Chain of L-lactate dehydrogenase (Plasmodium falciparum (isolate CDC / Honduras)) (Q27743 whole entry, looked up): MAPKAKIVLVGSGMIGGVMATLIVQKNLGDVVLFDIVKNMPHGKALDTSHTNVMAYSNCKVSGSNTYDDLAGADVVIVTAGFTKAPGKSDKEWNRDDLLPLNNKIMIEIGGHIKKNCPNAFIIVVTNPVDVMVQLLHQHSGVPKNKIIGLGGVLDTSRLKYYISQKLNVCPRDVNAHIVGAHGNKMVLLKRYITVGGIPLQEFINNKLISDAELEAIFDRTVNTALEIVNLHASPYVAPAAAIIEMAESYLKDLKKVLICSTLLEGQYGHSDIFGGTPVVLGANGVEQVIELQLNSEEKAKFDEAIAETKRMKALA
Chain of Protein kinase 7 (PK7), Plasmodium falciparum 3D7 (PF3D7_0213400) (Q7YTF7 1-343): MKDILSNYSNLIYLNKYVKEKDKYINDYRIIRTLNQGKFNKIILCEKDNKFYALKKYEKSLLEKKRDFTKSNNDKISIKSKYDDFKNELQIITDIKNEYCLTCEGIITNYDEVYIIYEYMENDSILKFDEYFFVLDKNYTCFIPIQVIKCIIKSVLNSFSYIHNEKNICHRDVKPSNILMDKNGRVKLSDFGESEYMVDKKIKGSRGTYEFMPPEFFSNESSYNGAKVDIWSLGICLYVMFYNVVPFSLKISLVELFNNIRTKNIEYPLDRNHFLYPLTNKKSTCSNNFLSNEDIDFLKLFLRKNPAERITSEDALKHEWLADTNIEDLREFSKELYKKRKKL

COc1ccc(-c2cccc(NC(=O)c3cccc(C#N)c3)c2)cc1CN1CCCN(C)CC1
active: growth inhibition [1] 99% | growth inhibition [4] 101%
inactive: inhibition [2] 22% | inhibition [3] -4% | outcome [5] | outcome [6] | outcome [7] | outcome [8]

Fc1ccc(CNc2ncc(-c3ccsc3)c(-c3nccs3)n2)cc1
active: growth inhibition [1] 77% | growth inhibition [4] 94%
inactive: inhibition [2] 7% | inhibition [3] -2% | outcome [5] | outcome [6] | outcome [7] | outcome [8]

Cc1cc(CN2CC[C@H](NC(=O)c3ccc(Cl)c(Cl)c3)C2)ccc1OCCN1CCCC1
inactive: inhibition [3] 0% | outcome [5] | outcome [6] | outcome [7] | outcome [8]
active: growth inhibition [1] 92% | inhibition [2] 56% | growth inhibition [4] 101%

CCOc1ccc2nc(C)cc(NN=Cc3cccc([N+](=O)[O-])c3)c2c1
inactive: inhibition [2] 7% | inhibition [3] 0% | outcome [5] | outcome [6] | outcome [7] | outcome [8]
active: growth inhibition [1] 93% | growth inhibition [4] 101%

COC(=O)C(Cc1ccccc1)C(CSCc1ccc(OC)cc1)C(=O)N[C@@H](C(=O)OC(C)(C)C)c1ccc(C(C)(C)C)cc1 (stereo not given in full)
inactive: growth inhibition [1] 44% | inhibition [2] -1% | inhibition [3] 2% | outcome [5] | outcome [6] | outcome [7] | outcome [8]
active: growth inhibition [4] 93%

Cc1cc(OCC2CCN(c3ncc(C(=O)NC4CC4)cc3Cl)CC2)ccc1F
active: growth inhibition [1] 96% | growth inhibition [4] 96%
inactive: inhibition [2] 16% | inhibition [3] 5% | outcome [5] | outcome [6] | outcome [7] | outcome [8]

O=C1CC(C(=O)Nc2cccc(-c3cccc(-c4nc5ccccc5[nH]4)c3)c2)c2ccccc2N1 (stereo not given)
inactive: growth inhibition [1] 32% | inhibition [2] 0% | inhibition [3] 1% | outcome [5] | outcome [6] | outcome [7] | outcome [8]
active: growth inhibition [4] 84%

Cc1ccc(N/C(N)=N/c2ncccc2OCc2c(F)cccc2Cl)cc1
inactive: inhibition [3] -2% | outcome [5] | outcome [6] | outcome [7] | outcome [8]
active: growth inhibition [1] 54% | inhibition [2] 78% | growth inhibition [4] 86%

NCCCNc1nccc(N2CCc3ncnc(Nc4ccc(OCc5cccc(F)c5)c(Cl)c4)c3C2)n1
active: growth inhibition [1] 93% | growth inhibition [4] 98%
inactive: inhibition [2] 18% | inhibition [3] 0% | outcome [5] | outcome [6] | outcome [7] | outcome [8]

O=C(Nc1ccc(-c2nc3ccccc3[nH]2)cc1)c1ccc(S(=O)(=O)N2CCCCCC2)cc1
inactive: growth inhibition [1] 21% | inhibition [2] 8% | inhibition [3] -6% | outcome [5] | outcome [6] | outcome [7] | outcome [8]
active: growth inhibition [4] 97%

FC(F)(F)c1ccc2nccc(NN=CC=Cc3ccccc3)c2c1
active: growth inhibition [4] 82%
inactive: growth inhibition [1] 9% | inhibition [2] -4% | inhibition [3] -1% | outcome [5] | outcome [6] | outcome [7] | outcome [8]

COc1ccc(-c2nonc2NC(=O)c2ccc(C(C)(C)C)cc2)cc1OC
inactive: inhibition [2] -3% | inhibition [3] -2% | outcome [5] | outcome [6] | outcome [7] | outcome [8]
active: growth inhibition [1] 73% | growth inhibition [4] 99%

COC(=O)c1ccc2c(c1)nc(Nc1cccc(F)c1)n2CC(O)c1ccccn1 (stereo not given)
inactive: inhibition [2] -7% | inhibition [3] -1% | outcome [5] | outcome [6] | outcome [7] | outcome [8]
active: growth inhibition [1] 96% | growth inhibition [4] 99%

COc1c(Br)cc(Br)cc1-c1ccc(CN2CC3CCC2CC3)[nH]1
active: growth inhibition [1] 100% | inhibition [2] 91% | growth inhibition [4] 98%
inactive: inhibition [3] -3% | outcome [5] | outcome [6] | outcome [7] | outcome [8]

c1ccc(OCCOc2ccc(Nc3ccnc4cc5ccccc5cc34)cc2)cc1
active: growth inhibition [1] 96% | growth inhibition [4] 102%
inactive: inhibition [2] 44% | inhibition [3] 7% | outcome [5] | outcome [6] | outcome [7] | outcome [8]

NCc1ccc(CNCc2cccc(-c3ccc(-c4nc5ccccc5[nH]4)cc3)c2)cc1
inactive: inhibition [2] 10% | inhibition [3] -8% | outcome [5] | outcome [6] | outcome [7] | outcome [8]
active: growth inhibition [1] 58% | growth inhibition [4] 100%

O=C(Nc1ccc(Cl)cc1)Nc1ccc(-c2cccc(-c3nc4ccccc4[nH]3)c2)cc1
inactive: inhibition [3] -3% | outcome [5] | outcome [6] | outcome [7] | outcome [8]
active: growth inhibition [1] 78% | inhibition [2] 69% | growth inhibition [4] 100%

CC(Cc1ccc(OCCN2CCN(c3ccc(Cl)cc3)CC2)cc1)NCC(O)c1cccc(C(F)(F)F)c1 (stereo not given)
inactive: inhibition [3] 1% | outcome [5] | outcome [6] | outcome [7] | outcome [8]
active: growth inhibition [1] 96% | inhibition [2] 97% | growth inhibition [4] 99%

COCCN1CCC(N(Cc2ccc(-c3ccc(OC(F)(F)F)cc3)cc2)C(=O)Cn2c(CCc3cccc(F)c3F)cc(=O)c3ccccc32)CC1
active: growth inhibition [1] 92% | inhibition [2] 100% | growth inhibition [4] 96%
inactive: inhibition [3] -10% | outcome [5] | outcome [6] | outcome [7] | outcome [8]

Cc1cccc2[nH]c(-c3ccc(-c4cccc(NC(=O)c5cccc(C(N)=O)c5)c4)cc3)nc12
inactive: inhibition [2] 14% | inhibition [3] -1% | outcome [5] | outcome [6] | outcome [7] | outcome [8]
active: growth inhibition [1] 87% | growth inhibition [4] 84%

O=C(O)c1ccc(OCOCOc2ccc(C(=O)O)c(O)c2)cc1O
inactive: growth inhibition [1] 0% | inhibition [2] -2% | inhibition [3] 6% | outcome [5] | outcome [6] | outcome [7] | outcome [8]
active: growth inhibition [4] 99%

O=C(NC1CCC(CCN2Cc3ccc(Br)cc3C2)CC1)c1cccc(-c2cccnc2)c1 (stereo not given)
inactive: inhibition [2] 14% | inhibition [3] 5% | outcome [5] | outcome [6] | outcome [7] | outcome [8]
active: growth inhibition [1] 73% | growth inhibition [4] 99%

CC[C@H](N=C(Nc1ccc(C#N)cc1O)Nc1cccc(Cl)c1Cl)c1ccccc1
inactive: inhibition [2] -2% | inhibition [3] -1% | outcome [5] | outcome [6] | outcome [7] | outcome [8]
active: growth inhibition [1] 71% | growth inhibition [4] 91%

CN(C)CCN(C)Cc1cccc(-c2ccc3c(Nc4ccc(F)cc4Cl)ccnc3c2)c1
inactive: inhibition [3] 0% | outcome [5] | outcome [6] | outcome [7] | outcome [8]
active: growth inhibition [1] 100% | inhibition [2] 53% | growth inhibition [4] 101%

COc1cccc2c(NN=Cc3ccc([N+](=O)[O-])cc3)ccnc12
inactive: growth inhibition [1] 16% | inhibition [2] 25% | inhibition [3] -3% | outcome [5] | outcome [6] | outcome [7] | outcome [8]
active: growth inhibition [4] 92%

O=c1ccc(-c2nc3cc(Cl)c(Cl)cc3n2Cc2ccc(Cl)cc2Cl)c[nH]1
inactive: inhibition [2] -8% | inhibition [3] -8% | outcome [5] | outcome [6] | outcome [7] | outcome [8]
active: growth inhibition [1] 67% | growth inhibition [4] 88%

COc1ccc(Cl)cc1N1CCN(CCCNC(=O)c2ccc(-c3nc4cc(Cl)c(F)cc4[nH]3)c(F)c2)CC1
active: growth inhibition [1] 91% | growth inhibition [4] 101%
inactive: inhibition [2] 21% | inhibition [3] 5% | outcome [5] | outcome [6] | outcome [7] | outcome [8]

COc1ccc(-c2ccc(NC(=O)c3ccc(Cl)cc3)cc2)cc1CN(C)CCN(C)C
active: growth inhibition [1] 61% | growth inhibition [4] 97%
inactive: inhibition [2] 37% | inhibition [3] -2% | outcome [5] | outcome [6] | outcome [7] | outcome [8]

Cc1cc(CNCCCCCCCNCc2ccc(-c3ccccc3)cc2)ccc1O
inactive: growth inhibition [1] 6% | inhibition [2] 49% | inhibition [3] -2% | outcome [5] | outcome [6] | outcome [7] | outcome [8]
active: growth inhibition [4] 97%

CCn1cc(-c2nc(-c3cc(OC)cc(OC)c3)no2)c(=O)c2ccccc21
inactive: inhibition [2] -7% | inhibition [3] 0% | outcome [5] | outcome [6] | outcome [7] | outcome [8]
active: growth inhibition [1] 77% | growth inhibition [4] 89%

Cc1ccc(C)c(-n2c(SCC(=O)Nc3ccc(C(N)=O)cc3)nnc2-c2cccc(Cl)c2)c1
inactive: inhibition [2] 6% | inhibition [3] 4% | outcome [5] | outcome [6] | outcome [7] | outcome [8]
active: growth inhibition [1] 91% | growth inhibition [4] 92%

COc1cc(NC(=O)c2sc(-c3ccc(Cl)cc3)cc2Cl)ccc1OCCN1CCCC1
inactive: growth inhibition [1] 21% | inhibition [3] 4% | outcome [5] | outcome [6] | outcome [7] | outcome [8]
active: inhibition [2] 72% | growth inhibition [4] 93%

O=C(NC1CC1)c1cnc(N2CCC(Cc3ccccc3)CC2)c(Cl)c1
active: growth inhibition [1] 96% | growth inhibition [4] 96%
inactive: inhibition [2] 10% | inhibition [3] -2% | outcome [5] | outcome [6] | outcome [7] | outcome [8]

CN(C)CCNCc1cccc(-c2cccc(-c3nc4ccccc4[nH]3)c2)c1
active: growth inhibition [1] 63% | growth inhibition [4] 101%
inactive: inhibition [2] 7% | inhibition [3] -3% | outcome [5] | outcome [6] | outcome [7] | outcome [8]

Nc1ccnc(N2CCC(CCOc3cc(C(F)(F)F)nc4c(C(F)(F)F)cccc34)CC2)c1
inactive: growth inhibition [1] 17% | inhibition [2] 35% | inhibition [3] -1% | outcome [5] | outcome [6] | outcome [7] | outcome [8]
active: growth inhibition [4] 98%

Cc1cc(C)c(C)c(OCCCON2C(N)=NC(N)=NC2(C)C)c1C
inactive: inhibition [3] -4% | outcome [5] | outcome [6] | outcome [7] | outcome [8]
active: growth inhibition [1] 95% | inhibition [2] 64% | growth inhibition [4] 94%

Nc1nc(N)c2c(Cc3ccccc3)cccc2n1
inactive: growth inhibition [1] 3% | inhibition [3] -7% | outcome [5] | outcome [6] | outcome [7] | outcome [8]
active: inhibition [2] 68% | growth inhibition [4] 94%

Cc1noc(C)c1-c1ccc2c(Nc3ccc(C(F)(F)F)cc3)c(C(N)=O)cnc2c1
active: growth inhibition [1] 95% | growth inhibition [4] 100%
inactive: inhibition [2] 1% | inhibition [3] 6% | outcome [5] | outcome [6] | outcome [7] | outcome [8]

COc1ccc(C(C)Nc2nc(N)c3cc(OC)c(OC)cc3n2)cc1 (stereo not given)
inactive: growth inhibition [1] 28% | inhibition [2] 23% | inhibition [3] -2% | outcome [5] | outcome [6] | outcome [7] | outcome [8]
active: growth inhibition [4] 101%

Cc1cccc2[nH]c(-c3ccc(-c4ccc(CN5CCN(CCN6CCOCC6)CC5)cc4)cc3)nc12
active: growth inhibition [1] 74% | growth inhibition [4] 98%
inactive: inhibition [2] 49% | inhibition [3] -1% | outcome [5] | outcome [6] | outcome [7] | outcome [8]
